The full data set covers some 7,900 targets. This sample favours those with a hit. About 0.6% of all pairs of compound and target were hits.

Results on 22 targets are retold here after the supplement of paper PMC10849652.

Chain of UniProt O75822 (O75822 whole entry, looked up): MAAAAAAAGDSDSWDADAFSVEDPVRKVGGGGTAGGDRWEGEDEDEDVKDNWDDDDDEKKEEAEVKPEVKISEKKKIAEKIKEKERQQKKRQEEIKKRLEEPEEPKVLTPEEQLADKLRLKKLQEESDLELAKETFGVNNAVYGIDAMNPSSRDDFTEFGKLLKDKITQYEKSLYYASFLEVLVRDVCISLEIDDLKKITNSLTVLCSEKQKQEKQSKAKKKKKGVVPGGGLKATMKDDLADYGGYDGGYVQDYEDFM
Chain of UniProt Q8N3D4 (Q8N3D4 whole entry, looked up): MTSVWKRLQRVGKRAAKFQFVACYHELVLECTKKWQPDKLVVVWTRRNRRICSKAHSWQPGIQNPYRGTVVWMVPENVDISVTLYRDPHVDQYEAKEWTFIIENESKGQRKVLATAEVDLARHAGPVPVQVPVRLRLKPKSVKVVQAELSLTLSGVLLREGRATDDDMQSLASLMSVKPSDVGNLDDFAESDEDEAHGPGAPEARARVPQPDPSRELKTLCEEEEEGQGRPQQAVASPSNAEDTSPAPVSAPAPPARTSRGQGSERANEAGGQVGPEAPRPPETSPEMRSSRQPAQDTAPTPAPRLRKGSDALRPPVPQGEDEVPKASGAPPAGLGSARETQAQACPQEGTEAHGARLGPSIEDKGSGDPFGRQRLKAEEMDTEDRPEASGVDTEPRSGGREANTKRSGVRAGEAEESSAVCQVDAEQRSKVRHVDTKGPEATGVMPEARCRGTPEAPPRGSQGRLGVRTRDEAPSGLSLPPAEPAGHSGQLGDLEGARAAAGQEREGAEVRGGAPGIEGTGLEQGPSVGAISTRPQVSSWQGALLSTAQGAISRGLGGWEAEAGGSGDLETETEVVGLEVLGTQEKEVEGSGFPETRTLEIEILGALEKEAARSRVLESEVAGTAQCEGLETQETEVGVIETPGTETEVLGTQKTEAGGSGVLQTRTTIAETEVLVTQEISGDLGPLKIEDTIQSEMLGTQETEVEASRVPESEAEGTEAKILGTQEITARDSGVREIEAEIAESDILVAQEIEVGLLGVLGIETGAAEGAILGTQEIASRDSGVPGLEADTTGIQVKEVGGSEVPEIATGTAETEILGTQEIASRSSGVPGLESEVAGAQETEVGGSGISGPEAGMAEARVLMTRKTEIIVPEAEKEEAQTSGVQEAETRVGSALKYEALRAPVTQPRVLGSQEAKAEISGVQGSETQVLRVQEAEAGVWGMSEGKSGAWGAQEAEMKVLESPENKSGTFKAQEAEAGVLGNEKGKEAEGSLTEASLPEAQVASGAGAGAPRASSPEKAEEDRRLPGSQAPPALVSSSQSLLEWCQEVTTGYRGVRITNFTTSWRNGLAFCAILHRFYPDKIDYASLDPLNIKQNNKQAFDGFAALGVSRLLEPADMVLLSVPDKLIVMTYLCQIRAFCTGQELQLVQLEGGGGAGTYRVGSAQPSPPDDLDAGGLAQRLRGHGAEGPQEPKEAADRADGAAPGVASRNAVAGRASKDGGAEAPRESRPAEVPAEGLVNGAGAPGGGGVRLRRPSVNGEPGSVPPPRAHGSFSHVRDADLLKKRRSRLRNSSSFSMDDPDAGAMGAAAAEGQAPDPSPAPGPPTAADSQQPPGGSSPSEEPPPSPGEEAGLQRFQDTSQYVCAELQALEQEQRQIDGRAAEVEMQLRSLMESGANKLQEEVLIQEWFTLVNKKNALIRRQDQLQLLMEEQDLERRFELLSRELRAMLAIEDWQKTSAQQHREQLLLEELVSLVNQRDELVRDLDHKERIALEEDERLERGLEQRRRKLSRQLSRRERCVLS
Chain of UniProt Q9BQI3 (Q9BQI3 whole entry, looked up): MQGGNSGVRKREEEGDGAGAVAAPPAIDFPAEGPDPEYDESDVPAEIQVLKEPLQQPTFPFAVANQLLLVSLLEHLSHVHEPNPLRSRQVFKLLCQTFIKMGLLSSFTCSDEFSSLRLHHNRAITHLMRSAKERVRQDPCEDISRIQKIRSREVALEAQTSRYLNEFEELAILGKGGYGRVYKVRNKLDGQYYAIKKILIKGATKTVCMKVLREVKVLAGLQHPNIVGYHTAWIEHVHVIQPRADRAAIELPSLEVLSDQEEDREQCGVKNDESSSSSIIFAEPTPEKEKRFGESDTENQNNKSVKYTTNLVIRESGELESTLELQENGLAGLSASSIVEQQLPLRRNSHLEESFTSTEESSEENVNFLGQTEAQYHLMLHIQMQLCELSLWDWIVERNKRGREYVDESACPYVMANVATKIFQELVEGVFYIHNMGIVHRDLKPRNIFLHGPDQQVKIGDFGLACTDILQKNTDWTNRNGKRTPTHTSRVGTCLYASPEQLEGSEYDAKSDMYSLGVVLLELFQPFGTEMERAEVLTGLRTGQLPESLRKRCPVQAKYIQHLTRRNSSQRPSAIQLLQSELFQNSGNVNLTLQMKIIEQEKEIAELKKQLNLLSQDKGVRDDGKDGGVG
Chain of UniProt Q03468 (Q03468 whole entry, looked up): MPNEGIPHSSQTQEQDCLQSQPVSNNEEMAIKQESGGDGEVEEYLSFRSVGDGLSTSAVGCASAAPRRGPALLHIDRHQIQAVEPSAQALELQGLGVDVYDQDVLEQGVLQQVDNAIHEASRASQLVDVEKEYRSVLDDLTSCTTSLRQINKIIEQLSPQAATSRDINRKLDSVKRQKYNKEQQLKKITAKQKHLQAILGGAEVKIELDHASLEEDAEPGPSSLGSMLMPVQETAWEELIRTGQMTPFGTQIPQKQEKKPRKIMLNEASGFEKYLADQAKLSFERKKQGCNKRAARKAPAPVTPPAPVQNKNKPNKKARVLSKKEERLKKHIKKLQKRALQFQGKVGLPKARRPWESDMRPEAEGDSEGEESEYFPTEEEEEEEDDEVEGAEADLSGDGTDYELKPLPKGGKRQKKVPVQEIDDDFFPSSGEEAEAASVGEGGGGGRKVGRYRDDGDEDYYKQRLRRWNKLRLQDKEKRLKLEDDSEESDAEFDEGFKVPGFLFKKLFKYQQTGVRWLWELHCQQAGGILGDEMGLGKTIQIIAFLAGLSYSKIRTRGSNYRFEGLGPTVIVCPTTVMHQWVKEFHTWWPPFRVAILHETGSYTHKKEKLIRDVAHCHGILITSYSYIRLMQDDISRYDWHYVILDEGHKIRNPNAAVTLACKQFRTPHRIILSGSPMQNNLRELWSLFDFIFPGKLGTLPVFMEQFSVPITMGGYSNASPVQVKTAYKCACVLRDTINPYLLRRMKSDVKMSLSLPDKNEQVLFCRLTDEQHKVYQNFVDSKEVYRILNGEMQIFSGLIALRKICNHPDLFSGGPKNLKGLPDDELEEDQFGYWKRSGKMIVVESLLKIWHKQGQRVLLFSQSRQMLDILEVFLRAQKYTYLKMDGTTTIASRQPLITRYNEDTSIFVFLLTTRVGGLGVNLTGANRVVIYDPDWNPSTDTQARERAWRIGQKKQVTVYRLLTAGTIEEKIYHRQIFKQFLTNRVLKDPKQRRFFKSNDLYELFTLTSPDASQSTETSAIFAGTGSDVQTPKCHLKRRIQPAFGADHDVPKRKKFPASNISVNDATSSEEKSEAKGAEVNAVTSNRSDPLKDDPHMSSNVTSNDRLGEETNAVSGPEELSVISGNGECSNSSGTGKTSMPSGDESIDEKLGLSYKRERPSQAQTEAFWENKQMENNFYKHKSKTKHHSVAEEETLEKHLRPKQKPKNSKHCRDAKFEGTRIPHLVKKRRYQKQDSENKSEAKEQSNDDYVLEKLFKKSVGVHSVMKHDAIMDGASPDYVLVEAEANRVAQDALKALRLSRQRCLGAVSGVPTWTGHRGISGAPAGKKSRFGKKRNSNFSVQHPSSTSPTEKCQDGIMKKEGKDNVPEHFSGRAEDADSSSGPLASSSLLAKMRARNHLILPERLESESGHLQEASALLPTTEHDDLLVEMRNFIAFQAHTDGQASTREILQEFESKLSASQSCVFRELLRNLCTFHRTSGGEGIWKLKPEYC
Chain of UniProt P98173 (P98173 whole entry, looked up): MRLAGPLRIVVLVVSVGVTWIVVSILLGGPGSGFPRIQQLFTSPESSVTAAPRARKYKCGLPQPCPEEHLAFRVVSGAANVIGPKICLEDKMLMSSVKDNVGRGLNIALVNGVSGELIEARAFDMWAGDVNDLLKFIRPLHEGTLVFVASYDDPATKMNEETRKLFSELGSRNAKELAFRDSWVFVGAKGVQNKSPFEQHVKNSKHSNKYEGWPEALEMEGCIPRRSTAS
Chain of UniProt Q8IYI6 (Q8IYI6 whole entry, looked up): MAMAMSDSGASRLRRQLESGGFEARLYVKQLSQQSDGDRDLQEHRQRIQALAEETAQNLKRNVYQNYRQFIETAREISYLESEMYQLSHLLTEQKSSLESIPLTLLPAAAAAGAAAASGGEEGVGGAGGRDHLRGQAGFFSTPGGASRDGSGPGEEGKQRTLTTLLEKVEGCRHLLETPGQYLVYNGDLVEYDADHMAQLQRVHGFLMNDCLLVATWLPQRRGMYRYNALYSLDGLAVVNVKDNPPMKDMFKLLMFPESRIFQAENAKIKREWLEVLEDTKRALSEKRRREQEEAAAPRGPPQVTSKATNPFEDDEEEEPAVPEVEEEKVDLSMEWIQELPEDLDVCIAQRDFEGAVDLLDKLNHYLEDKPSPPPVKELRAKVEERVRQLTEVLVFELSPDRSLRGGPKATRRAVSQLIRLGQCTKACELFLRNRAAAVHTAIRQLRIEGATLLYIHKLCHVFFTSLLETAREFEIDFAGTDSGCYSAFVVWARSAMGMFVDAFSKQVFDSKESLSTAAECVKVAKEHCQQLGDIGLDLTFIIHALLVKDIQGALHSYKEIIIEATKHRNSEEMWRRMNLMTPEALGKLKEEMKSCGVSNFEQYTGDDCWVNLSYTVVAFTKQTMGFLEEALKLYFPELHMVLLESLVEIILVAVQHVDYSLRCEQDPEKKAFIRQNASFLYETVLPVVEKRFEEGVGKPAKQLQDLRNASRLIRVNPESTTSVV

Compound in the test: CC(C)N(C[C@H]1O[C@@H](n2cnc3c(N)ncnc32)[C@H](O)[C@@H]1O)[C@H]1C[C@@H](CCc2nc3cc(C(C)(C)C)ccc3[nH]2)C1 [pinometostat]
Description: log2 fold change, soluble protein after heating vs DMSO (PISA); higher = thermal stabilisation; K562 cells, 10 uM, 30 min; active = over 0.2 and 3.5 SD of the protein, either way, in both replicates (recomputed). In a few lines:
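Thermal stability values are relative to control samples and come from duplicates. They are expressed as log2 fold changes. For measurement, K562 cells (2×10^6 cells/mL) received 10 μM compound for 30 min, and aliquots were heated for 3 min over 48°C-58°C, pooled, and extracted at 4°C in PBS with 0.5% NP-40. Soluble protein, the supernatant after 21,000xg for 90 min, was quantified by TMTpro 16plex LC-MS/MS with equalised channel sums.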
With EIF2AK3 (UniProt Q9NZJ5), the log2 fold change is -0.048 (inactive).
As for DCUN1D1 (UniProt Q96GG9), the figure is -0.035 (inactive); as for EIF3J isoform 2 (UniProt O75822), -0.018 (inactive).
With DCAF10 (UniProt Q5QP82) the figure was -0.016 (inactive); with EIF2AK1 (UniProt Q9BQI3), 0.031 (inactive); with FAM3A (UniProt P98173), 0.007 (inactive).
With DHCR7 (UniProt Q9UBM7), the log2 fold change is 0.199 (inactive).
As for EIF4G3 isoform 3 (UniProt O43432), the figure is 0.079 (inactive).
As for EIF3J (UniProt O75822), the figure is -0.007 (inactive); as for E2F4 (UniProt Q16254), 0.001 (inactive); as for DOHH (UniProt Q9BU89), 0.011 (inactive).
With ERLIN2 (UniProt O94905) the figure was 0.093 (inactive); with DPYSL2 (UniProt Q16555), 0.009 (inactive); with ELAC1 (UniProt Q9H777), -0.129 (inactive).
As to EEF1A1 (UniProt P68104), the log2 fold change was -0.028 (inactive).
With EHBP1L1 (UniProt Q8N3D4), the log2 fold change is 0.086 (inactive).
As for EXOC8 (UniProt Q8IYI6), the figure is 0.051 (inactive); as for DYNC1I2 isoform 2 (UniProt Q13409), 0.023 (inactive).
As for DTWD1 (UniProt Q8N5C7), the figure is -0.026 (inactive); as for DOLPP1 (UniProt Q86YN1), -0.056 (inactive); as for ERCC6 (UniProt Q03468), -0.078 (inactive).
As for CUX1 isoform 3 (UniProt P39880), the figure is -0.018 (inactive).
